In the library only some 4.2% were active in any assay of this set; here they are far more common.
VDR inhibitor – Inhibitors of the vitamin D receptor (VDR): qHTS; Vitamin D3 receptor (Homo sapiens), P11473; VDR-SRC2-3 peptide fluorescence polarization, 2 h; Potency, µM, usual class: inhibitors; hit rate 0.93% among 400,000; AID 504847, 2011
Target sequence (P11473 whole entry, looked up): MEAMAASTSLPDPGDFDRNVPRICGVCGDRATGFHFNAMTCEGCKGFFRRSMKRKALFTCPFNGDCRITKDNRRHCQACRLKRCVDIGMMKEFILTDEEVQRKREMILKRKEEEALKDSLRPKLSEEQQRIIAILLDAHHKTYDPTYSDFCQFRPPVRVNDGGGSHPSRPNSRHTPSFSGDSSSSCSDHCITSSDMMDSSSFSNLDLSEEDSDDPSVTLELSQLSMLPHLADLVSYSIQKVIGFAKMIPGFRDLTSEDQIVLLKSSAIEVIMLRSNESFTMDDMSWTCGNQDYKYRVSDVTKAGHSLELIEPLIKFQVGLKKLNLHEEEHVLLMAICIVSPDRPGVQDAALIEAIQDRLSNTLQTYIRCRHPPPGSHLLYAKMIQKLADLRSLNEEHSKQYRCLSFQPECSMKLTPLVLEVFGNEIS
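VDR–SRC2-3 interaction, FP format. Cmpds 23 nl via pintool, brief spin, 2 h ambient incubation.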
12-LOX inh – Primary qHTS assay for inhibitors of human arachidonate 12S-lipoxygenase (ALOX12): Round 2; Potency, µM (highest dose often 108 µM), hits mostly inhibitors; AID 1671190, 2021; Polyunsaturated fatty acid lipoxygenase ALOX12 (Homo sapiens), P18054; purified 12hLO, xylenol orange hydroperoxide absorbance; hit rate 1.1% among 580,000
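Purified human 12hLO (150 nM final) in 25 mM Hepes, 0.01% Triton X-100, pH 7.0 was preincubated 15 min at room temperature with compound. Then 40 uM arachidonic acid was added, 30 min. Hydroperoxide was read by Fe-XO absorbance ratio 573/405 nm.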
PLK1 PBD inh – qHTS for Inhibitors of PLK1-PDB (polo-like kinase 1 - polo-box domain): Primary Screen | Serine/threonine-protein kinase PLK1 (Homo sapiens), P53350 | AID 720504, 2013 | Potency, µM, actives largely listed as inhibitors | Plk1 PBD binding of FITC phosphopeptide, fluorescence polarization | hit rate 2.8% among 360,000; also: series mostly up to about 57 µM; nearly all actives have a fitted effect of over 65% in size
Sfp inh – qHTS Assay for Inhibitors of Bacillus subtilis Sfp phosphopantetheinyl transferase (PPTase). 4'-phosphopantetheinyl transferase ffp (Bacillus subtilis), Q9F4F7. Biochemical Sfp PPTase activity, qHTS. Potency, µM, usual class: inhibitors. hit rate 3.5% among 310,000. AID 1490, 2009;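 also: the enzyme is Sfp with the accession as filed and its product quenches rhodamine fluorescence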
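Reaction rates are the 30-min fluorescence difference (ex 525, em 598 nm) in wells containing 15 nM Sfp, 5 uM rhodamine-CoA and 12.5 uM BHQ-2-YbbR at pH 7.6 with 10 mM MgCl2.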
Each line names hits and unclear results; the compound was inactive in the other large screens. Calls follow the shape of the dose curve; as a rule, active = well fitted curve in the direction sought with a large enough effect; inconclusive = small, poorly fitted or top-dose-only effect, or another doubt; inactive = no such curve, though single readings can be large; an effect the other way counts as inactive or inconclusive.

Cc1cccc(NC(=S)NNC(=S)NCc2ccccc2)c1	VDR inhibitor 89µM, Sfp inh 79µM
CCOc1c(Cl)cc(Cl)cc1CNCc1ccccn1	none (no result: VDR inhibitor, PLK1 PBD inh, Sfp inh)
CN(C)c1ccc(NC(=S)c2ccc3ccccc3n2)cc1	VDR inhibitor inconclusive, 12-LOX inh inconclusive, PLK1 PBD inh 1.1µM, Sfp inh 7.1µM
CCc1ccc(NC(=O)C2CCCN(c3nn4cc(-c5ccc(OC)cc5)nc4s3)C2)cc1 (centres undefined)	none (no result: PLK1 PBD inh, Sfp inh)
O=C1Nc2ccccc2SC(c2ccccc2)C1O (centres undefined)	12-LOX inh 13µM, PLK1 PBD inh inconclusive
CC(C)(C)c1ccc(/C=N/c2sc3c(c2C#N)CCCC3)cc1	12-LOX inh 28.2µM (no result: VDR inhibitor, PLK1 PBD inh, Sfp inh)
COc1cc(/C=C/C(=O)OCC(=O)NNC(=O)c2cc(Cl)ccc2OC)ccc1O	none (no result: Sfp inh)
O=c1[nH]c(C2CCCN(S(=O)(=O)c3ccccc3)C2)nc2c1nnn2Cc1ccccc1 (centres undefined)	none
O=c1cc(O)nc(SCc2ccccc2)n1-c1ccc(Cl)cc1	12-LOX inh 44.7µM
CC(=O)N1CCc2cc(S(=O)(=O)CCC(=O)NCc3ccc(C)o3)ccc21	Sfp inh 25µM
CCCC(C)NC(=O)Cc1ccc(Br)cc1 (centres undefined)	none
CN1CCN(C(=O)CCCN2C(=O)/C(=C/c3ccc(Cl)cc3)SC2=S)CC1	none (no result: 12-LOX inh, Sfp inh)
COC(=O)[C@@H]1Cc2c([nH]c3ccccc23)[C@H]2C[C@@H](NCCNC(C)=O)C[C@@H](c3ccc(C)cc3)N21	none (no result: VDR inhibitor, PLK1 PBD inh, Sfp inh)
COc1ccc(OCCSc2nc3ccccc3n2CCC(=O)O)cc1	none
COc1ccc(C2=CC(=O)CC(c3ccc(OC)cc3)C2)cc1 (centres undefined)	none
S=c1nc(Cc2ccccc2)[nH]c2ccccc12	none
Cc1ccc(C)n1C1C(=O)N(Cc2ccc(C(F)(F)F)cc2)c2ccc(Cl)cc21 (centres undefined)	12-LOX inh 10µM (no result: VDR inhibitor, PLK1 PBD inh, Sfp inh)
O=C(O)c1cc2c(ccc3ccccc32)oc1=O	none (no result: VDR inhibitor, PLK1 PBD inh)
Cc1cc(Cl)ccc1NC(=S)NCCc1ccc(Cl)cc1	12-LOX inh 22µM
COc1ccc(C(C)C)cc1S(=O)(=O)NCCc1c(C)[nH]c2ccc(C)cc12	12-LOX inh inconclusive (no result: PLK1 PBD inh, Sfp inh)
Cc1oc(-c2ccccc2)nc1C(=O)Nc1ccc(F)c(F)c1	none (no result: VDR inhibitor, PLK1 PBD inh, Sfp inh)
CCOc1ccc(N)c(SSc2cc(OCC)ccc2N)c1	VDR inhibitor 10µM, 12-LOX inh inconclusive, PLK1 PBD inh 1.7µM, Sfp inh 2.8µM
CC(=O)C1=C(O)C(=O)N(c2cccc(Br)c2)C1c1ccccc1Cl (centres undefined)	12-LOX inh 18µM
Cc1ccc(OCCN2C(=O)c3ccccc3C2=O)cc1	none
N#Cc1cccc(/C=C2\CSc3ccccc3C2=O)c1	12-LOX inh 40µM (no result: VDR inhibitor, PLK1 PBD inh, Sfp inh)
Cc1cc2cc(CN3C(=O)c4ccccc4C3=O)ccc2n1C	none
Cc1cnc(C(=O)Nc2ccccc2-c2ccc(C)o2)cn1	12-LOX inh inconclusive, Sfp inh 50µM
Cc1c(C(=O)NCCC#N)sc(=O)n1Cc1ccccc1F	none (no result: VDR inhibitor, Sfp inh)
COc1ccc(C(=O)COC(=O)CCc2ccc(-c3ccccc3)o2)cc1	12-LOX inh 7.94µM (no result: VDR inhibitor, PLK1 PBD inh, Sfp inh)
O=C(CCC(=O)Nc1ccc(F)cc1)N/N=C/c1ccncc1	Sfp inh 45µM
CN(C)S(=O)(=O)c1ccc2c(c1)nc(CCC(=O)NCC(=O)Nc1ccc(F)c(F)c1F)n2C	none (no result: VDR inhibitor, Sfp inh)
CCOC(=O)c1c(NC(=O)/C=C/C(=O)O)sc(C)c1-c1ccc(Cl)cc1	VDR inhibitor 39.8µM
Cc1ccccc1CSc1nc(C(C)(C)C)cc(=O)[nH]1	none
O=C(O)C/C(=C\c1cc2c(cc1Br)OCO2)c1nc2ccccc2s1	12-LOX inh inconclusive, PLK1 PBD inh 23.8µM, Sfp inh inconclusive
O=C(N/N=C/C(Br)=C/c1ccccc1)c1cccs1	Sfp inh 56µM
CCOc1ccc(N2C(=O)C3CCCN3C2=S)cc1 (centres undefined)	PLK1 PBD inh 21µM (no result: Sfp inh)
Cc1cc(Cl)ccc1OC(C)C(=O)Nc1ccc(C(=O)Nc2ccccc2C(=O)O)cc1 (centres undefined)	VDR inhibitor inconclusive, 12-LOX inh 50µM, PLK1 PBD inh inconclusive
CCOc1ccc2[nH]c(=O)c(CN(Cc3ccco3)C(=O)c3ccc(Br)cc3)cc2c1	12-LOX inh inconclusive, Sfp inh 39.8µM
CCn1nc(NS(=O)(=O)c2ccc(NC(C)=O)cc2)c2cc3ccc(C)cc3nc21	PLK1 PBD inh inconclusive
O=C(C1CCCN(Cc2cccc(Cl)c2)C1)N1CCCCC1 (centres undefined)	VDR inhibitor inconclusive, 12-LOX inh inconclusive, PLK1 PBD inh 19µM, Sfp inh inconclusive
CN1C(=O)Cc2cc(-c3csc(NC(C)(C)C)n3)ccc21	12-LOX inh 11µM (no result: VDR inhibitor, PLK1 PBD inh, Sfp inh)
O=C(CN1CCOCC1)NC1CC2CCC1C2 (centres undefined)	Sfp inh inconclusive
CCc1cccc(C)c1NC(=O)COC(=O)C1CCN(S(=O)(=O)c2ccccc2)CC1	none (no result: Sfp inh)
CC(=O)c1c[nH]c(C(=O)NC(c2cccc(F)c2)c2nccn2C)c1 (centres undefined)	12-LOX inh 22µM (no result: VDR inhibitor, PLK1 PBD inh, Sfp inh)
O=[N+]([O-])c1ccc(C[n+]2cccc3ccc4cccnc4c32)cc1	VDR inhibitor 79.4µM, PLK1 PBD inh 9.47µM, Sfp inh 14.1µM
COc1ccc(CCC(=O)Nc2c(-c3ccc(N(C)C)cc3)[nH][nH]c2=O)cc1	PLK1 PBD inh 21µM (no result: VDR inhibitor, Sfp inh)
CCN(CC)C(=O)COc1ccc(/C(C)=N/Nc2ncc(Cl)cc2Cl)cc1	12-LOX inh inconclusive, Sfp inh 79.4µM
COc1ccc(CN2CCNC(=O)C2CC(=O)N(C)Cc2nccs2)c(OC)c1 (centres undefined)	12-LOX inh inconclusive, PLK1 PBD inh 26.7µM
O=C(COC(=O)C1CCN(c2ccc(C(F)(F)F)cn2)CC1)NC1CCCCC1	none (no result: Sfp inh)
O=C1CC2(CCN(CC3CCOCC3)C2)Nc2ccccc2N1 (centres undefined)	none (no result: VDR inhibitor, PLK1 PBD inh, Sfp inh)
Cc1ccccc1CN1CC[C@H](c2nc3ccccc3s2)C1	none (no result: VDR inhibitor, PLK1 PBD inh, Sfp inh)
COc1cc(-c2nnc(SCC(=O)c3cc(C)n(CC4CCCO4)c3C)o2)cc(OC)c1OC (centres undefined)	Sfp inh 89µM
CCCCNC(=O)c1ccccc1C(=O)NCCCC	VDR inhibitor inconclusive, PLK1 PBD inh 5.3µM
CCCNC(=O)C1CCC(CNS(=O)(=O)c2ccc3c(c2)CC(C)N3C(C)=O)CC1 (centres undefined)	none
Cc1[nH]c2ccc(C(=O)N[C@H]3CCOC[C@H]3C3CCOCC3)cc2c1C	none (no result: VDR inhibitor, PLK1 PBD inh, Sfp inh)
Cc1ccc(S(=O)(=O)N(CC(=O)N/N=C/c2ccccc2C(=O)O)c2cc(Cl)cc(Cl)c2)cc1	PLK1 PBD inh 42.3µM
CCCC(C)NC(=O)COC(=O)c1cccc(NS(C)(=O)=O)c1 (centres undefined)	PLK1 PBD inh 30µM
